According to the supplement of paper PMC10849652:
The full data set covers some 8,800 targets. This sample favours those with a hit. About 0.5% of all pairs of compound and target were hits.

Assays:
Assay in all cases: log2 fold change, soluble protein after heating vs DMSO (PISA); higher = thermal stabilisation; K562 lysate, 10 uM; active = over 0.2 and 3.5 SD of the protein, either way, in both replicates (recomputed)
[1] = compound: CCCS(=O)(=O)Nc1ccc(F)c(C(=O)c2c[nH]c3ncc(-c4ccc(Cl)cc4)cc23)c1F [vemurafenib]
Procedure, shortened: (§1)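 To prepare the extract, K562 pellets were dounce-homogenised in PBS pH 7.4 with 1 mM MgCl2, giving crude material at 1 mg/mL protein. This was treated with 10 μM compound for 30 min, then heated in aliquots for 3 min over 48°C-58°C before pooling and addition of NP-40 to 0.5% at 4°C. Centrifugation at 21,000xg for 90 min left soluble protein in the supernatant, which TMTpro 16plex LC-MS/MS quantified with equalised channel sums. Results are log-two fold changes in thermal stability compared with solvent controls, from duplicates.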

[2] = compound: CCCS(=O)(=O)Nc1ccc(F)c(C(=O)c2c[nH]c3ncc(Cl)cc23)c1F
Procedure, shortened: as §1

[3] = compound: CCN(CCCOc1ccc2c(Nc3cc(CC(=O)Nc4cccc(F)c4)[nH]n3)ncnc2c1)CCOP(=O)(O)O [barasertib]
Procedure, shortened: as §1

[4] = compound: CC[C@@H]1C(=O)N(C)c2cnc(Nc3ccc(C(=O)NC4CCN(C)CC4)cc3OC)nc2N1C1CCCC1
Procedure, shortened: as §1

[5] = compound: CC[C@@H]1C(=O)N(C)c2cnc(Nc3ccc(C(=O)N[C@H]4CC[C@H](N5CCN(CC6CC6)CC5)CC4)cc3OC)nc2N1C(C)C [volasertib]
Procedure, shortened: as §1

[6] = compound: CCn1c(C(=O)N(C2CC2)C2CC2)cc2c3c(ncn3C)c(Nc3cc(C)n(C)n3)nc21
Procedure, shortened: as §1

[7] = compound: CCn1cc(-c2ccnc3[nH]c(-c4cccc(CN(C)C)c4)cc23)c(-c2ccc(NC(=O)N(C)C)cc2)n1
Procedure, shortened: as §1

[8] = compound: CN1CCC(CNc2ccc3ncc(-c4cccc(OC(F)(F)F)c4)n3n2)CC1
Procedure, shortened: as §1

[9] = compound: CN1CCN(CCOc2cc(OC3CCOCC3)c3c(Nc4c(Cl)ccc5c4OCO5)ncnc3c2)CC1 [saracatinib]
Procedure, shortened: as §1

[10] = compound: CN1CCN(c2nc(C3=C(c4c[nH]c5ccccc45)C(=O)NC3=O)c3ccccc3n2)CC1 [sotrastaurin]
Procedure, shortened: as §1

[11] = compound: CN1CC[C@H](c2c(O)cc(O)c3c(=O)cc(-c4ccccc4Cl)oc23)[C@H](O)C1 [alvocidib]
Procedure, shortened: as §1

[12] = compound: CN1CCc2c(c3ccccc3n2Cc2ccc(C(=O)NO)cc2)C1 [Tubastatin A]
Procedure, shortened: as §1

[13] = compound: CNC(=O)C1=CC=CC=C1NC2=NC(=NC=C2Cl)NC3=C(C=C(C=C3)N4CCOCC4)OC
Procedure, shortened: as §1

[14] = compound: CNC(=O)c1ccc(Nc2ncc(C(F)(F)F)c(NCc3nccnc3N(C)S(C)(=O)=O)n2)cc1 [defactinib]
Procedure, shortened: as §1

[15] = compound: CNc1nc(-c2ccc3c(N)n[nH]c3c2)cc(N2C[C@@H](C(=O)NC3CCCCC3)CC[C@H]2C)n1
Procedure, shortened: as §1

[16] = compound: COC(=O)N[C@@H](C)CNc1nccc(-c2cn(C(C)C)nc2-c2cc(Cl)cc(NS(C)(=O)=O)c2F)n1 [encorafenib]
Procedure, shortened: as §1

[17] = compound: COC(=O)[C@H](CCSC)NC(=O)C1=C(C=C(C=C1)NC[C@H](CS)N)C2=CC=CC=C2
Procedure, shortened: as §1

[18] = compound: COc1cc(Nc2ncc3c(n2)-c2ccc(Cl)cc2C(c2c(F)cccc2OC)=NC3)ccc1C(=O)O [alisertib]
Procedure, shortened: as §1

[19] = compound: COc1cc2nc(-c3cc(F)ccc3O)nc(N[C@@H]3CNC[C@H]3C(C)(C)O)c2cc1OC
Procedure, shortened: as §1

[20] = compound: COc1cc2ncnc(Nc3ccc(F)c(Cl)c3)c2cc1OCCCN1CCOCC1 [gefitinib]
Procedure, shortened: as §1

Measured: log2 fold change

MRPL10 isoform 2 (UniProt Q7Z7H8)
inactive: [1] 0.027 | [2] 0.033 | [3] 0.132 | [4] 0.03 | [5] -0.037 | [6] -0.063 | [7] 0.075 | [8] -0.032 | [9] -0.005 | [10] 0.068 | [11] 0.024 | [12] -0.013 | [13] -0.035 | [14] 0.023 | [15] 0.074 | [16] 0.031 | [17] 0.183 | [18] 0.028 | [19] -0.025 | [20] -0.019

MDM1 (UniProt Q8TC05)
inactive: [1] 0.024 | [2] 0.053 | [4] -0.05 | [5] 0.024 | [6] 0.075 | [9] 0.013 | [11] -0.527 | [12] 0.007 | [13] -0.071 | [14] -0.126 | [15] -0.328 | [16] 0 | [17] -0.12 | [18] 0.018 | [19] -0.031 | [20] 0.14
active: [7] -1.5 | [8] 0.512

LUZP1 (UniProt Q86V48)
Chain of UniProt Q86V48 (Q86V48 whole entry, looked up): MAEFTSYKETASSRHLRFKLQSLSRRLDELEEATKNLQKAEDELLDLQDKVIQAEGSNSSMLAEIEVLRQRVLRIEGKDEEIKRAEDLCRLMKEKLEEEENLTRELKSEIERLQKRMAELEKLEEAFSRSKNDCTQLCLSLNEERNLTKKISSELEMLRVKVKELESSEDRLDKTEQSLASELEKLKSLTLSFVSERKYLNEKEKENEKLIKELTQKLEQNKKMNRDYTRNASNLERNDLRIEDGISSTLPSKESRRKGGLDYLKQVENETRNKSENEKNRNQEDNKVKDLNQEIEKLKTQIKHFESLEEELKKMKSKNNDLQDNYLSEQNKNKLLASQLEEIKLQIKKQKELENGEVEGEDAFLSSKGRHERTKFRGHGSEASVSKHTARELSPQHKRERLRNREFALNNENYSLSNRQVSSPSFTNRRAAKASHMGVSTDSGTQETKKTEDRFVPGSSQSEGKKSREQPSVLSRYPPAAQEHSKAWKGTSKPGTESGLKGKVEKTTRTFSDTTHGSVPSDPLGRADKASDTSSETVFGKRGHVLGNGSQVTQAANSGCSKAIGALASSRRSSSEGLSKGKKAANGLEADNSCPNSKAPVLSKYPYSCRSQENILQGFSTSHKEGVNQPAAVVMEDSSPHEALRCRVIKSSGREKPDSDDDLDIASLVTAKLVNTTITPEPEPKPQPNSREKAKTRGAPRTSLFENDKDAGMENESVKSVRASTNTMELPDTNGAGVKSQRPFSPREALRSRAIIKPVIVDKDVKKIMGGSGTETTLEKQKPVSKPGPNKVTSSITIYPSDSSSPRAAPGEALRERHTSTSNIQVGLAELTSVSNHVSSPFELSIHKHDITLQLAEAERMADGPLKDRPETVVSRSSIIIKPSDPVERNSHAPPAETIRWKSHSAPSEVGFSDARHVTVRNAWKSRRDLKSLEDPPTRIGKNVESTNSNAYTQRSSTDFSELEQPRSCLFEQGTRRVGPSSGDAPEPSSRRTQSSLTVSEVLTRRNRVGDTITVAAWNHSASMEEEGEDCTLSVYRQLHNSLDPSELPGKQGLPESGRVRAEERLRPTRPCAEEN
inactive: [1] 0.037 | [2] 0.003 | [3] 0.013 | [4] 0.086 | [5] -0.015 | [6] 0.012 | [7] 0.108 | [8] 0.014 | [9] -0.024 | [10] -0.01 | [11] -0.027 | [12] -0.061 | [13] 0.099 | [14] -0.056 | [15] 0.004 | [16] 0.023 | [17] -0.074 | [18] -0.014 | [19] 0.012 | [20] 0.039

LRIF1 (UniProt Q5T3J3)
Chain of UniProt Q5T3J3 (Q5T3J3 whole entry, looked up): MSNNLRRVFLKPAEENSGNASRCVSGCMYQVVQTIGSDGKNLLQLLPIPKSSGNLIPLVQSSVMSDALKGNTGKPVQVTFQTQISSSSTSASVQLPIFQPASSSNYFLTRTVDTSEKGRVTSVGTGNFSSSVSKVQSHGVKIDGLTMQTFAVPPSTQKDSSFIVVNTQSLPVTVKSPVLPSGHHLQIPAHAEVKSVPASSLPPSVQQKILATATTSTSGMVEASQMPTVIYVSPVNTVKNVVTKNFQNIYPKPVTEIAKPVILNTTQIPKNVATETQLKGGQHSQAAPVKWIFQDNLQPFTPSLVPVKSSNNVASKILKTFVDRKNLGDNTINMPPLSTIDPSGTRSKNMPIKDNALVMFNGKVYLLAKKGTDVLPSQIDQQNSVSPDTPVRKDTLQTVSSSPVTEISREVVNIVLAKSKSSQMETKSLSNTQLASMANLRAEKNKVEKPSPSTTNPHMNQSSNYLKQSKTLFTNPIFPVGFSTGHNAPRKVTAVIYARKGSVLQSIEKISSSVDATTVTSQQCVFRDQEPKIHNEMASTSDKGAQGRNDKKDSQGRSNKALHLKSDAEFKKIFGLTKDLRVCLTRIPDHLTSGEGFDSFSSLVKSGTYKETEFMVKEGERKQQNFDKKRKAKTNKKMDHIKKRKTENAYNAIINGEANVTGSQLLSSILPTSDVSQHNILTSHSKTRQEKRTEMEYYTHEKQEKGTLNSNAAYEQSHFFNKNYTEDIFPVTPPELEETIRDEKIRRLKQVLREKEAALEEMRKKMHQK
inactive: [1] 0.213 | [2] -0.005 | [4] -0.009 | [5] 0.042 | [6] 0.006 | [7] 0.105 | [8] 0.044 | [9] 0.046 | [10] 0.001 | [11] -0.018 | [12] 0.075 | [13] -0.035 | [14] 0.002 | [15] 0.126 | [16] 0.049 | [17] 0.052 | [18] -0.03 | [19] 0.234 | [20] -0.039

LRRC7 (UniProt Q96NW7)
inactive: [1] 0.112 | [2] -0.024 | [3] 0.062 | [4] 0.056 | [5] 0.047 | [6] -0.008 | [7] -0.033 | [8] -0.043 | [9] -0.044 | [10] -0.012 | [11] 0.069 | [12] 0.079 | [14] 0.251 | [15] 0.058 | [16] -0.103 | [17] 0.026 | [19] -0.016

KRR1 (UniProt Q13601)
Chain of UniProt Q13601 (Q13601 whole entry, looked up): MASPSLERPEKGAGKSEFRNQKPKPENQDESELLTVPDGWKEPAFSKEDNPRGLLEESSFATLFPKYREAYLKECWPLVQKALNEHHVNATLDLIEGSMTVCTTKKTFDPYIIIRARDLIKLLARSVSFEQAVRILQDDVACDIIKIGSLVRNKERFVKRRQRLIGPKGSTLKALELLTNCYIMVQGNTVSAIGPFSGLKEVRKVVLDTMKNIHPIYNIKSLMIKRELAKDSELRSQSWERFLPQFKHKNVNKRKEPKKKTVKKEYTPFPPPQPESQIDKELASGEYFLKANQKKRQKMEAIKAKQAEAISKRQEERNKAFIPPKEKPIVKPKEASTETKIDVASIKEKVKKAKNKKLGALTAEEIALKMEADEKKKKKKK
inactive: [1] 0.057 | [2] 0.01 | [3] 0.026 | [4] 0.065 | [5] -0.015 | [6] 0.023 | [7] -0.006 | [8] -0.026 | [9] 0.003 | [10] -0.021 | [11] 0.028 | [12] -0.033 | [13] -0.054 | [14] 0.01 | [15] -0.005 | [16] 0.092 | [17] 0.023 | [18] 0.032 | [19] 0.046 | [20] -0.014

MPDZ (UniProt O75970)
Chain of UniProt O75970 (O75970 whole entry, looked up): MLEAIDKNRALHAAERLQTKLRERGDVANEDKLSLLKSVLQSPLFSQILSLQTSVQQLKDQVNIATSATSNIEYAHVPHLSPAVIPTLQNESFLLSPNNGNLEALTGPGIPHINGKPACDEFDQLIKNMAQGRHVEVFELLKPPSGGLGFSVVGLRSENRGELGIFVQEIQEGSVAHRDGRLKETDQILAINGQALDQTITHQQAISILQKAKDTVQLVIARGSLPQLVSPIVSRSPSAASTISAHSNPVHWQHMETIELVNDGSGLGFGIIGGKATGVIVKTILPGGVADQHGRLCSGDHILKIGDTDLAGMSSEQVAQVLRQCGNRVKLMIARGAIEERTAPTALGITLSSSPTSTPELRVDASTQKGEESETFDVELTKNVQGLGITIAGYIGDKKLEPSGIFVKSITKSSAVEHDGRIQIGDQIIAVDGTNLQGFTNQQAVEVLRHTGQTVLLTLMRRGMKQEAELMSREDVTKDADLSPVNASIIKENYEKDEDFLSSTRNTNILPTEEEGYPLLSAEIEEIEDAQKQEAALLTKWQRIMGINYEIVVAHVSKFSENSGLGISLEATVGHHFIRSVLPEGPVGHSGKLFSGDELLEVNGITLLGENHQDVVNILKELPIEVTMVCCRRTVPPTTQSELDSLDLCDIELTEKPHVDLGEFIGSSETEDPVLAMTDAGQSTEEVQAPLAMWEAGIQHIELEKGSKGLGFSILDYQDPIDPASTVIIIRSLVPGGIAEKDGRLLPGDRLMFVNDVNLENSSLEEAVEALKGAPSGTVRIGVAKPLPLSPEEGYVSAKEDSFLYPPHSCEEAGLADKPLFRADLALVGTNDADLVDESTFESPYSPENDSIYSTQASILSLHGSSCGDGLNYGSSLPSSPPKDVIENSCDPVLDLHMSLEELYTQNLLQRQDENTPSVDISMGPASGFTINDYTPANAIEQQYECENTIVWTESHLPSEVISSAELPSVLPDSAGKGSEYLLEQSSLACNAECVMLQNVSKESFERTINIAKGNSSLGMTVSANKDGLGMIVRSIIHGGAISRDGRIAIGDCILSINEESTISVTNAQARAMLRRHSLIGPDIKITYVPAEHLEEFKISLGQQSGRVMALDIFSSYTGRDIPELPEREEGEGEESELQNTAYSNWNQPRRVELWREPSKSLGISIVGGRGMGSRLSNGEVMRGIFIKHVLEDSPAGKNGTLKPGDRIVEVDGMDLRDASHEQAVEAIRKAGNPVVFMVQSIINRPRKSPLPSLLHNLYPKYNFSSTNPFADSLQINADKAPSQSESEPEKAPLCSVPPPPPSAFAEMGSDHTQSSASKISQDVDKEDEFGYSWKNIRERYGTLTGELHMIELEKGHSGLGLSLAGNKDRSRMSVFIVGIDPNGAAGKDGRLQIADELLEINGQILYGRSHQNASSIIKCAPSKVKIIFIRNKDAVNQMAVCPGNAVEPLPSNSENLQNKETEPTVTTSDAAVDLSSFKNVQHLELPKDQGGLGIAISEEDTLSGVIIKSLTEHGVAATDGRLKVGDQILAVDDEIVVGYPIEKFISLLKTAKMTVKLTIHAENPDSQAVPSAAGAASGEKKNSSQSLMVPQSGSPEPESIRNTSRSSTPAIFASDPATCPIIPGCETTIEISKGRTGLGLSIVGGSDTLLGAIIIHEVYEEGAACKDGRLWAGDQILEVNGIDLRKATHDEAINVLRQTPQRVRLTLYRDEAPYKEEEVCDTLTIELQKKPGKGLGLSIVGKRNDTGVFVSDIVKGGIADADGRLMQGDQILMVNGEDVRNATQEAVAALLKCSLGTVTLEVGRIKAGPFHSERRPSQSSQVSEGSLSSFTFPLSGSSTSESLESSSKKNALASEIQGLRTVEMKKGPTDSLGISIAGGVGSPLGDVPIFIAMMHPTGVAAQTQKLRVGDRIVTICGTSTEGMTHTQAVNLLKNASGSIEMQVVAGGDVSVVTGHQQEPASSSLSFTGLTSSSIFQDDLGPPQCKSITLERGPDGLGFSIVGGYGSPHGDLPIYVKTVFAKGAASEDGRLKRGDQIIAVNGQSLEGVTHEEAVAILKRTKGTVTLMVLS
inactive: [1] 0.059 | [2] 0.03 | [4] 0 | [5] -0.026 | [6] -0.115 | [7] 0.129 | [8] -0.017 | [9] 0.088 | [10] 0.209 | [11] 0.028 | [12] 0.117 | [13] 0.236 | [14] 0.053 | [15] 0.099 | [16] -0.091 | [17] -0.032 | [18] -0.167 | [19] -0.114 | [20] 0.228

MAP4K2 (UniProt Q12851)
Chain of UniProt Q12851 (Q12851 whole entry, looked up): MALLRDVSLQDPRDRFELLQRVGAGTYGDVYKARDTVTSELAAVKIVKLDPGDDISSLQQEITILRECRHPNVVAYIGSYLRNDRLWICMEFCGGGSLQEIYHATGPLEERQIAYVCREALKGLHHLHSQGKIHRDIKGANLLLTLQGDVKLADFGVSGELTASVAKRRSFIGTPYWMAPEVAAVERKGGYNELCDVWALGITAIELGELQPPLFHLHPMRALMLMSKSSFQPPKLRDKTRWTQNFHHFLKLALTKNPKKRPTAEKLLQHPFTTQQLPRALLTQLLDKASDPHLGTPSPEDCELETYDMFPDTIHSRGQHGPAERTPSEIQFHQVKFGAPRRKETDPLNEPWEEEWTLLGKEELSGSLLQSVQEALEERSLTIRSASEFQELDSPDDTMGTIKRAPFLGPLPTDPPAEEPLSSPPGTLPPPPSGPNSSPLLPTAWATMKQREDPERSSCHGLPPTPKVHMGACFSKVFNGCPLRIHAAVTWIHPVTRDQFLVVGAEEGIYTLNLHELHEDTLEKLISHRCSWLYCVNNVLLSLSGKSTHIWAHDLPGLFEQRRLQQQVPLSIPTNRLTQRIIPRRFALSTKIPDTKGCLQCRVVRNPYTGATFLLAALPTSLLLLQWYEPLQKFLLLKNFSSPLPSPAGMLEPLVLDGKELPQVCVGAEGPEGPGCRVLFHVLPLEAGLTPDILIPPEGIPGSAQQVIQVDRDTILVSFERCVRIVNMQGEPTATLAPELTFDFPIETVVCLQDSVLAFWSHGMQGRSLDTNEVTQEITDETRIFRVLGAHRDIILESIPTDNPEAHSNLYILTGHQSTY
inactive: [1] 0.198 | [2] -0.038 | [3] 0.009 | [4] -0.009 | [5] -0.035 | [6] -0.023 | [7] -0.317 | [8] 0.105 | [9] 0.005 | [10] 0.053 | [11] 0.111 | [12] -0.189 | [13] -0.02 | [14] 0.086 | [15] 0.055 | [16] -0.183 | [17] -0.234 | [19] 0.219

MPZL1 (UniProt O95297)
active: [7] 0.262
inactive: [1] 0.037 | [2] 0.001 | [3] 0.024 | [4] 0.057 | [5] 0.035 | [6] 0.027 | [8] -0.052 | [9] 0.045 | [10] -0.022 | [11] -0.01 | [12] 0.048 | [13] -0.014 | [14] 0.01 | [15] 0.028 | [16] 0.045 | [17] -0.082 | [18] 0.007 | [19] 0.012 | [20] 0.016
